Experimental findings from ChEMBL document CHEMBL5606458, “ASAP - ZIKV NS2B-NS3 protease fluorescence single point” (2024) are described below.

The test deals with Nonstructural protein 3 (Zika virus) (UniProt A0A024AXB9).
The mark [1] stands for this setting: PRVABC59, Concentration 50.0 uM, Number of replicates 1.0.
Setting [2] is: PRVABC59, Concentration 15.0 uM, Number of replicates 1.0.

Among all 2,700 compounds or so, about 160 (5.9%) showed an effect of 50% or more. Only a selection was taken, and strong results are over-represented in it overall.

Nonstructural protein 3 (Zika virus), sequence (A0A024AXB9 as listed by the source): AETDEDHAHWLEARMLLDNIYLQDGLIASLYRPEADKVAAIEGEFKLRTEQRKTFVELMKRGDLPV

For orientation: inhibition means the drop in the measured response relative to a control, in per cent. Turning to `Cc1cc(CO)c2cccc(Nc3cc(O)[nH]n3)c2n1`, the inhibition by setting is: (PRVABC59, Concentration 49.95 uM, Number of replicates 2.0, Standard deviation 1.761368724187627 %) 18.3%; (PRVABC59, Concentration 99.9 uM, Number of replicates 2.0, Standard deviation 1.139118047569397 %) 23.8%.
In the case of `Cn1cc(CNC(=O)c2ccccc2-c2cccnc2)cn1`, the inhibition was 0.299% (PRVABC59, Concentration 49.5 uM, Number of replicates 2.0, Standard deviation 0.5877340250731194 %); -0.679% (PRVABC59, Concentration 99.01 uM, Number of replicates 2.0, Standard deviation 0.42986369479040104 %); -0.69% (PRVABC59, Concentration 198.0 uM, Number of replicates 2.0, Standard deviation 0.566811449656849 %).
Take `O=Cc1ccc(N2CCC(C(=O)N[C@H](CO)[C@H](O)c3ccc([N+](=O)[O-])cc3)CC2)cc1`: the inhibition under setting [1] amounted to 25.6%.
Take `N#Cc1ccc(Cl)c(NC(=O)C2CCN(c3ccc(C=O)cc3)CC2)c1`: the inhibition under setting [1] is 23.1%.
With `O=Cc1ccc(N2CCC(C(=O)NCc3ccccc3-n3cccn3)CC2)cc1`, the inhibition (PRVABC59, Concentration 10.0 uM, Number of replicates 1.0) turned out to be 21.4%.
On to `N=C(N)NC[C@@H]1CCCN(C(=O)[C@H](Cc2ccc(CN)cc2)NC(=O)c2ccccc2)C1`, for which the inhibition (PRVABC59, Concentration 49.5 uM, Number of replicates 2.0, Standard deviation 0.6960698702606968 %) is 2.68%; the inhibition (PRVABC59, Concentration 99.01 uM, Number of replicates 2.0, Standard deviation 1.1872902095434084 %) was 12.8%; the inhibition (PRVABC59, Concentration 198.0 uM, Number of replicates 2.0, Standard deviation 0.3804343133987339 %) is 26.8%.
On to `CN(C)CCN(Cc1ccccc1)C(=O)c1cc(Cl)ccc1NS(=O)(=O)c1ccc(Oc2ccccc2Cl)cc1`, for which the inhibition under setting [2] was 15.1%.
As to `Cc1ccc2ccccc2c1NC(=O)C1CCN(c2ccc(C=O)cc2)CC1`, the inhibition under setting [1] is 19.8%.
In the case of `CN(C)c1ccc(C(=O)Nc2cc(Cl)cc(C(=O)NC(C)(C)CO)c2)nc1`, the inhibition is -1.53% (PRVABC59, Concentration 49.5 uM, Number of replicates 2.0, Standard deviation 3.9613998246279105 %) and 0.849% (PRVABC59, Concentration 99.01 uM, Number of replicates 2.0, Standard deviation 2.7948399639930708 %).
With `Cc1cc(CO)c2cccc(NC(=O)c3cccc(Cn4cncn4)c3)c2n1`, the inhibition by setting is: (PRVABC59, Concentration 49.95 uM, Number of replicates 2.0, Standard deviation 2.574308180740061 %) -0.138%; (PRVABC59, Concentration 99.9 uM, Number of replicates 2.0, Standard deviation 1.9018768762288814 %) 11.1%.
As to `Cc1cnccc1NC(=O)c1ccccc1-c1nc(C(C)C)no1`, the inhibition was -0.098% (PRVABC59, Concentration 49.5 uM, Number of replicates 2.0, Standard deviation 0.2610834999883118 %); -0.148% (PRVABC59, Concentration 99.01 uM, Number of replicates 2.0, Standard deviation 1.3020487023400833 %); 0.672% (PRVABC59, Concentration 198.0 uM, Number of replicates 2.0, Standard deviation 1.8545350914642316 %).
As for `O=C(c1cc(Cl)ccc1NS(=O)(=O)c1ccc(Oc2ccccc2Cl)cc1)N1CCN(c2ccc(Br)cn2)CC1`, under setting [2], the inhibition worked out at 18.6%.
On to `O=C(NCCc1ccc(Cl)cc1Cl)c1cc(Cl)ccc1NS(=O)(=O)c1ccc(Oc2ccccc2Cl)cc1`, for which, under setting [2], the inhibition turned out to be 27.1%.
Consider `CN1CCN(C(=O)C2CCN(C(=O)C3CCN(c4ccc(C=O)cc4)CC3)CC2)CC1`, for which, under setting [1], the inhibition worked out at 21.1%.
Same read-out and setting: the same measure for `O=Cc1ccc(N2CCC(C(=O)N3CCC(N4CCCC4=O)CC3)CC2)cc1`: 23.2%.
With `O=C(Nc1cc(Cl)cc(Cl)c1O)c1cc(Cl)ccc1NS(=O)(=O)c1ccc(Oc2ccccc2Cl)cc1`, the inhibition under setting [2] amounted to 74.3%.
Still for that read-out and setting: the same measure for `O=C(Nc1ccc2ccccc2c1O)c1cc(Cl)ccc1NS(=O)(=O)c1ccc(Oc2ccccc2Cl)cc1`: 14%; for `O=C(Nc1ccc([N+](=O)[O-])c2ccccc12)c1cc(Cl)ccc1NS(=O)(=O)c1ccc(Oc2ccccc2Cl)cc1`: 22.7%.
Regarding `O=C(Nc1ccc(O)cc1[N+](=O)[O-])c1cc(Cl)ccc1NS(=O)(=O)c1ccc(Oc2ccccc2Cl)cc1`, the inhibition under setting [2] was 32.2%.
On to `O=C(Nc1ccc([N+](=O)[O-])cc1)c1cc(Cl)ccc1NS(=O)(=O)c1ccc(Oc2ccccc2Cl)cc1`, for which the inhibition under setting [2] came out at 29.8%.
With `O=C(Nc1cc(Cl)ccc1Br)c1cc(Cl)ccc1NS(=O)(=O)c1ccc(Oc2ccccc2Cl)cc1`, the inhibition under setting [2] amounted to 24.1%.
On to `CC(=O)Nc1ccc(NC(=O)c2cc(Cl)ccc2NS(=O)(=O)c2ccc(Oc3ccccc3Cl)cc2)cc1`, for which the inhibition under setting [2] was 63.1%.
In the case of `O=C(Nc1ccccc1)c1cc(Cl)ccc1NS(=O)(=O)c1ccc(Oc2ccccc2Cl)cc1`, the inhibition under setting [2] amounted to 54.2%.
Turning to `CCCOc1ccc(NC(=O)c2cc(Cl)ccc2NS(=O)(=O)c2ccc(Oc3ccccc3Cl)cc2)cc1`, the inhibition under setting [2] stood at 43.9%.
The same measure, in the same setting: the same measure for `O=C(Nc1ccc(Oc2ccc(Cl)cc2)cc1)c1cc(Cl)ccc1NS(=O)(=O)c1ccc(Oc2ccccc2Cl)cc1`: 14.2%; for `O=C(Nc1ccc(Oc2ccccc2Cl)cc1)c1cc(Cl)ccc1NS(=O)(=O)c1ccc(Oc2ccccc2Cl)cc1`: 19.7%; for `O=C(Nc1cc(Cl)cc([N+](=O)[O-])c1O)c1cc(Cl)ccc1NS(=O)(=O)c1ccc(Oc2ccccc2Cl)cc1`: 92.4%.
On to `CCOc1ccccc1CCNC(=O)c1cc(Cl)ccc1NS(=O)(=O)c1ccc(Oc2ccccc2Cl)cc1`, for which, under setting [2], the inhibition came out at 9.83%.
`CNC(=O)c1cc(Cl)ccc1NS(=O)(=O)c1ccc2[nH]cnc2c1`: the inhibition (PRVABC59, Concentration 49.5 uM, Number of replicates 2.0, Standard deviation 2.3657282322003765 %) is -9.41%.
As to `Cc1cc(CO)c2cccc(Nc3cc(C)on3)c2n1`, the inhibition (PRVABC59, Concentration 49.95 uM, Number of replicates 2.0, Standard deviation 0.1664787029188791 %) was -8.71%.
Turning to `CN(C(=O)c1cc(Cl)ccc1NS(=O)(=O)c1ccc(Oc2ccccc2Cl)cc1)[C@H]1CS(=O)(=O)C[C@@H]1O`, the inhibition under setting [2] stood at 1.21%.
For the molecule `Cc1cc(CO)c2cccc(C[C@H](NC(=O)c3cc(C(=O)O)[nH]n3)C(=O)O)c2n1`, the inhibition was 1.37% (PRVABC59, Concentration 49.95 uM, Number of replicates 2.0, Standard deviation 1.6911148062176817 %) and 8.92% (PRVABC59, Concentration 99.9 uM, Number of replicates 2.0, Standard deviation 1.9620942703325182 %).
As for `O=Cc1ccc(N2CCC(C(=O)Nc3ccc(C(F)(F)F)cc3[N+](=O)[O-])CC2)cc1`, under setting [1], the inhibition was found to be 22.3%.
As for `O=C(c1cc(Cl)ccc1NS(=O)(=O)c1ccc(Oc2ccccc2Cl)cc1)N1CCC(c2nc3ccccc3[nH]2)CC1`, the inhibition under setting [2] turned out to be 20.5%.
As for `Cc1cc(CO)c2cccc(Cc3cccc(C(=O)N[C@@H](CCC(N)=O)C(=O)O)c3)c2n1`, the inhibition (PRVABC59, Concentration 49.95 uM, Number of replicates 2.0, Standard deviation 1.9977585963676485 %) stood at 14.4% and the inhibition (PRVABC59, Concentration 99.9 uM, Number of replicates 2.0, Standard deviation 0.9280938346971718 %) amounted to 36%.
In the case of `Cc1cc(CO)c2cccc(CC(=O)Nc3cccc(C(N)=O)c3)c2n1`, the inhibition by setting is: (PRVABC59, Concentration 49.95 uM, Number of replicates 2.0, Standard deviation 0.035627236808440856 %) 58.9%; (PRVABC59, Concentration 99.9 uM, Number of replicates 2.0, Standard deviation 0.025447255606513557 %) 72.8%.
As to `Cc1cc(CO)c2cccc(CC(=O)Nc3ccc(C(=O)O)o3)c2n1`, the inhibition runs as follows: (PRVABC59, Concentration 49.95 uM, Number of replicates 2.0, Standard deviation 1.3790313962849292 %) 42.9%; (PRVABC59, Concentration 99.9 uM, Number of replicates 2.0, Standard deviation 0.49288480262410383 %) 40.6%.
Turning to `Cc1cc(CO)c2cccc(Cc3cccc(C(=O)NCC(N)=O)c3)c2n1`, the inhibition is, setting by setting: (PRVABC59, Concentration 49.95 uM, Number of replicates 2.0, Standard deviation 1.0591786257609663 %) -5.74%; (PRVABC59, Concentration 99.9 uM, Number of replicates 2.0, Standard deviation 0.9490662751035868 %) -1.72%.
In the case of `Cc1cc(CO)c2cccc(CC(=O)N[C@@H](CCC(N)=O)C(=O)O)c2n1`, the inhibition is, setting by setting: (PRVABC59, Concentration 49.95 uM, Number of replicates 2.0, Standard deviation 0.13741625923449508 %) 69.6%; (PRVABC59, Concentration 99.9 uM, Number of replicates 2.0, Standard deviation 0.11197439842459092 %) 81.6%.
With `Cc1cc(CO)c2cccc(Cc3ccccc3C(=O)Nc3cccc(C(N)=O)c3)c2n1`, the inhibition is -2.71% (PRVABC59, Concentration 49.95 uM, Number of replicates 2.0, Standard deviation 0.5610502494199251 %) and 0.693% (PRVABC59, Concentration 99.9 uM, Number of replicates 2.0, Standard deviation 0.1363299663609753 %).
As for `Cc1cc(CO)c2cccc(Cc3ccccc3C(=O)N[C@@H](CCC(N)=O)C(=O)O)c2n1`, the inhibition is, setting by setting: (PRVABC59, Concentration 49.95 uM, Number of replicates 2.0, Standard deviation 1.0696657731948411 %) -4.71%; (PRVABC59, Concentration 99.9 uM, Number of replicates 2.0, Standard deviation 0.7655451252044032 %) 0.649%.
Take `Cc1cc(CO)c2cccc(Cc3cccc(C(=O)Nc4nonc4C(N)=O)c3)c2n1`: the inhibition by setting is: (PRVABC59, Concentration 49.95 uM, Number of replicates 2.0, Standard deviation 1.609742570683987 %) 20.1%; (PRVABC59, Concentration 99.9 uM, Number of replicates 2.0, Standard deviation 0.8074931564941592 %) 55.3%.
`Cc1cc(CO)c2cccc(CC(=O)Nc3nonc3C(N)=O)c2n1`: the inhibition is 82% (PRVABC59, Concentration 49.95 uM, Number of replicates 2.0, Standard deviation 0.05598719921229546 %) and 86.1% (PRVABC59, Concentration 99.9 uM, Number of replicates 2.0, Standard deviation 1.0790078750483718 %).
`Cc1cc(CO)c2cccc(Nc3nonc3C(N)=O)c2n1`: the inhibition stood at 4.15% (PRVABC59, Concentration 49.95 uM, Number of replicates 2.0, Standard deviation 1.4175935710362748 %) and 4.07% (PRVABC59, Concentration 99.9 uM, Number of replicates 2.0, Standard deviation 2.0633301575187155 %).
On to `Cc1cc(CO)c2cccc(Cc3cccc(C(=O)Nc4cccc(C(N)=O)c4)c3)c2n1`, for which the inhibition (PRVABC59, Concentration 49.95 uM, Number of replicates 2.0, Standard deviation 0.1992514179713741 %) was -3.36% and the inhibition (PRVABC59, Concentration 99.9 uM, Number of replicates 2.0, Standard deviation 0.4299637092619174 %) was -0.56%.
